High-throughput results (PubChem BioAssay)
GRK2 aptamer HTS = compounds blocking aptamer binding on GRK2 – biochemical, human GRK2, bead flow cytometry, HTS, primary screen; Beta-adrenergic receptor kinase 1 (Homo sapiens), P25098; FAM-aptamer displacement from GRK2; inhibition of aptamer binding, % at 10 µM; 330,000 compounds, 0.59% hits; AID 488847, 2010;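 active = inhibition of aptamer binding above 40%, roughly 3 SD of noise, on plates passing a quality check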;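 note: median bead fluorescence of bound FAM aptamer so fluorescent compounds give negative values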
eIF4H inh = human eIF4H binding inhibitors, primary screen, translation initiation inhibitor project, biochemical, uHTS, fluorescence polarization; Eukaryotic translation initiation factor 4H (Homo sapiens), Q15056; eIF4H fluorescence polarization binding assay; inhibition, % at 35 µM; 290,000 compounds, 0.94% hits;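 note: calls also rest on retests at 20 µM and on dose response follow-up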
PABP1 MLLE inh = inhibitors of PABP1 MLLE–PAM2 peptide binding, primary screen, biochemical, fluorescence polarization, FITC-PAM2, GST-MLLE | Polyadenylate-binding protein 1 (Homo sapiens), P11940 | inhibition, % at 20 µM | 360,000 compounds, 0.36% hits; in the data active = inhibition above about 35%, passing the limit was not always enough
PABP FP inh = PABP poly(A) RNA binding inhibitors, primary screen, biochemical, fluorescence polarization, uHTS | Polyadenylate-binding protein 1 (Homo sapiens), P11940 | inhibition, % at 35 µM | 290,000 compounds, 1% hits | AID 2014, 2009;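 note: calls also rest on retests at 20 µM and on dose response follow-up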
PERK inhibitor = block of dimerizer-induced PERK translation repression, primary screen, PERK inhibitor project, CHO PERK-DD cells, SEAP luminescence, HTS. CHO PERK-DD fusion, SEAP luminescence translation reporter. AID 1416, 2008. Eukaryotic translation initiation factor 2-alpha kinase 3 (Homo sapiens), Q9NZJ5. 220,000 compounds, 0.17% hits. inhibition, % at 5.6 µM;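 active = inhibition above the mean inhibition of all tested compounds plus 3 SD, set separately per screening campaign, cut at about 2.9% in these data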;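 note: PERK kinase domain activated by AP20187 dimerizer at 100 nM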
A number is an active result; n = inactive; u = inconclusive; x = not tested or not shown; + = active, no number; ! = not confirmed by another sample. A selection: hits, their analogues and other compounds. The true share with any hit is near 1.9%. Unless noted, the rule behind the calls is not given here.

SMILES	GRK2 aptamer HTS	eIF4H inh	PABP1 MLLE inh	PABP FP inh	PERK inhibitor
O=S(=O)([N-]c1nc2ccccc2nc1-[n+]1ccc(CCCc2ccccc2)cc1)c1cccs1	n	116	n	56	n
Cc1ccc(Nc2nc3ccccc3s2)c(C)c1	n	n	n	n	n
COc1cccc(Nc2ncccc2C(=O)NCc2ccccc2)c1	x	84.8	n	101.5	n
CCc1ccccc1N1CSC2=C(C#N)C(c3ccccc3F)CC(=O)N2C1 (stereo not given)	n	77.6	n	93.4	n
N#C/C(=C\c1c(N2CCN(Cc3ccccc3)CC2)nc2ccccn2c1=O)S(=O)(=O)c1ccccc1	n	u	n	23.2	x
CCOC(=O)CSc1n[nH]c(-c2ccco2)n1	n	n	n	n	n
CCS(=O)(=O)CCn1c([N+](=O)[O-])cnc1C	n	n	n	n	n
CCN(C(=O)CN1CCCc2ccccc21)c1c(N)n(Cc2ccccc2)c(=O)[nH]c1=O	x	98.9	x	109.0	x
CCOC(=O)C1=C(C)N(C)C(=O)NC1c1cc2c(cc1[N+](=O)[O-])OCO2 (stereo not given)	n	93.4	n	12.7	n
COCCCNC1=C(C#N)C(=O)NC2(CCCC2)S1	x	x	n	x	x
Cc1ccc(C(=O)Nc2ccc(Nc3ccccc3)cc2)c(Cl)c1	n	n	n	n	x
CCN(CC)c1ccc2nc3ccccc3[n+](CC)c2c1	n	n	n	71.8	x
O=C(CCc1ccncc1)N1CCCC(Nc2ccc(F)c(F)c2)C1 (stereo not given)	n	x	n	x	x
COc1ccc(CCNC(=O)c2sc(=S)n(C)c2N)cc1	n	n	42.8	n	n
COc1ccc(Cl)cc1NC(=O)C1CCCN(S(C)(=O)=O)C1 (stereo not given)	n	n	n	n	x
CCN(CCNCC(O)COCc1ccc(Cl)cc1)c1cccc(C)c1 (stereo not given)	n	14.0	n	n	n
O=C1S/C(=C/c2ccc(N3CCOCC3)o2)C(=O)N1Cc1ccc(F)cc1	n	n	n	n	n
O=C1c2cccc3cccc(c23)C(=O)N1c1cccnc1	n	n	n	n	n
O=C(CCCN1C(=O)CCC1=O)Nc1ccccc1F	n	n	34	n	n
CN(Cc1ccccc1)C1=CC(=[N+]2CCCCC2)CC(C)(C)C1	n	n	n	51.4	n
CC(=O)Nc1ccc(S(=O)(=O)NCCC(=O)N2CCC(Cc3ccccc3)CC2)cc1	n	x	n	x	x
O=c1c2c(-c3ccco3)csc2nc(SCc2cn3cccnc3n2)n1-c1ccccc1	n	89	n	66	n
O=C(N/N=C/c1ccc(O)c(O)c1)N/N=C/c1ccc(O)c(O)c1	n	55.7	n	n	x
O=C(NC(=S)Nc1ccccc1)c1cncc(C#Cc2ccccc2)c1	n	n	39.7	n	n
O=C(NC(=S)Nc1cccnc1)c1cc2ccccc2o1	n	n	40.9	n	n
SMILES	GRK2 aptamer HTS	eIF4H inh	PABP1 MLLE inh	PABP FP inh	PERK inhibitor
OC(c1cccc(Cl)c1)c1nc(/C=C/c2ccc(C(F)(F)F)cc2)cs1 (stereo not given)	x	x	n	x	x
COc1ccc(NC(=O)Cn2ncc(Cl)c(Cl)c2=O)cc1S(=O)(=O)N1CCOCC1	n	n	n	1.8	n
CC1CCC(NC(=O)c2cccc(S(=O)(=O)N3CCOCC3)c2)CC1 (stereo not given)	x	x	n	x	x
COCCN(CC(=O)Nc1cccc(C)c1C)C(=O)Cn1c(=O)cnc2ccccc21	n	x	n	x	x
Cc1cc(C(F)(F)F)c2c(N)c(C(=O)Nc3cc(C)on3)sc2n1	n	59.0	n	54.9	n
Cc1cccc(OCc2ccccc2)n1	x	x	n	x	x
Cc1ncc([N+](=O)[O-])n1CCO	n	5.6	n	n	n
Clc1ccc(CN2CCN(c3ncccn3)CC2)cc1	n	n	n	n	x
COc1ccccc1C1C=C(c2ccc(Cl)cc2)Nc2nc(NS(C)(=O)=O)nn21 (stereo not given)	n	n	x	n	n
CCOC(=O)/C=C(\C)Sc1cc(O)c2ccccc2c1O	x	n	61.6	n	n
Cc1ccc(S(=O)(=O)N2CN(Cc3ccco3)c3nc4ccccc4nc32)cc1	n	u	n	51.3	n
CCOc1ccc(NC(=O)c2cc3ccccc3cc2OC)cc1	n	n	n	n	x
O=C(NN=Cc1c(O)ccc2ccccc12)c1ccc2c(c1)OCO2	n	x	n	x	x
N=c1c(S(=O)(=O)c2ccc(Br)cc2)cc2c(=O)n3ccccc3nc2n1Cc1ccco1	n	96.5	n	64.3	x
O=C1NC(=S)S/C1=C/c1ccc(N2CCOCC2)o1	n	86.6	n	1.3	n
Cc1[nH]c(=S)c(C#N)c(-c2ccco2)c1C(=O)N(C)C	n	n	n	18.5	n
C=CCNc1nc(Nc2ccc(OC)c(OC)c2)c2sc(-c3ccccc3)cc2n1	x	x	n	x	x
CCNc1sc(C(=O)c2cccs2)c(N)c1-c1nc2ccccc2s1	n	n	n	n	n
O=C(Cn1nc(CNc2ccc(Cl)cc2)[n+]2c1CCCCC2)c1ccc(Br)cc1	n	n	n	n	n
Cc1nnc(N2C(=O)C(O)=C(C(=O)c3ccco3)C2c2ccc(C(C)C)cc2)s1 (stereo not given)	n	51.7	n	+	n
CCN=c1scc(C)n1/N=C/c1cc(Br)c(O)c(Br)c1	n	n	n	n	n
CC(=O)c1c(C)[nH]c(C(=O)OCC(=O)Nc2ccc([N+](=O)[O-])cc2Cl)c1C	n	n	n	62.0	n
CCCCn1c(N)c(N(C(=O)CSc2nnc(C)n2-c2ccccc2)C2CCCC2)c(=O)[nH]c1=O	n	x	n	x	x
CCOc1cccc(=O)c2c(C)n(C)c(C)c12	n	60	n	69	n
O=C(CCc1ccccc1)NCC(=O)N/N=C/c1ccc(O)cc1O	n	n	n	n	3.4
SMILES	GRK2 aptamer HTS	eIF4H inh	PABP1 MLLE inh	PABP FP inh	PERK inhibitor
Cc1ccc(Cn2c(=N)c(S(=O)(=O)c3ccc(Br)cc3)cc3c(=O)n4ccccc4nc32)cc1	n	n	n	n	x
CC1(Cc2ccc(Cl)cc2)C(=O)Nc2c(Cl)ccc(Cl)c21 (stereo not given)	x	x	n	x	x
Cc1cc(-c2ccc(S(=O)(=O)N(C)Cc3ccccc3)cc2)on1	n	n	n	n	x
COc1ccc(CNC(=O)COC(=O)c2ccc(OCC3CCCO3)cc2)cc1 (stereo not given)	n	x	n	x	x
CCOC(=O)C1(CC2CC2)CCN(Cc2ccc(OC)cc2F)CC1	n	88.8	n	n	n
CCC(NS(=O)(=O)c1ccc(C)cc1)C(=O)N1CCOCCOCCOCCOCC1 (stereo not given)	n	n	n	n	x
COC(=O)/C(C#N)=C/c1ccc(-c2ccc(S(N)(=O)=O)cc2)o1	n	n	n	n	n
CC(=O)Nc1ccc2[nH]c3ccccc3c2c1	n	99.1	n	72.9	n
CCc1ccc(-c2nc(CS(=O)CC(=O)NCCCN3CCC(C)CC3)c(C)o2)cc1 (stereo not given)	n	n	n	n	x
